{"source": "the supplement of paper PMC8975748", "note": "Counter-ions that a name gives are not always drawn. ± gives the standard deviation of the averaged measurements.", "data": [{"system": "Saccharomyces cerevisiae BY4741 SeMeCo community", "test": "mean cell size (pixel area) (pixels); higher = larger cells", "settings": "10 µM; 24 h; SM minimal medium", "outline": "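Drug was acoustically predosed into 384-well plates to a final 10 µM in SM medium, and each well received 70 µl of Saccharomyces cerevisiae BY4741 diluted to OD600 = 0.3 from an overnight preculture at OD600 = 1.0. This four-plasmid fluorescent community carries one fluorescent marker per plasmid, and each plasmid complements one auxotrophy. After 24 h, the cells were fixed with paraformaldehyde and imaged by automated confocal microscopy, and Harmony analysis yielded mean cell pixel area per well. Each value is averaged over 3 replicates. Same SeMeCo high-content imaging drug screen: Selleck FDA-approved drugs at 10 µM, 24 h in SM medium, 384-well plates, 3 replicates.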", "values": [{"smiles": "COc1ccc(-c2nc3cc(C4=NNC(=O)CC4C)ccc3[nH]2)cc1", "note": "(stereo not given) [Pimobendan]", "mean cell size": "12.31 ± 0.12"}, {"smiles": "O=C1[C@@H]2[C@H]3CC[C@H](C3)[C@@H]2C(=O)N1C[C@@H]1CCCC[C@H]1CN1CCN(c2nsc3ccccc23)CC1", "note": "[lurasidone]", "mean cell size": "12.19 ± 0.019"}, {"smiles": "O=C(O)c1cn(-c2ccc(F)cc2)c2cc(N3CCNCC3)c(F)cc2c1=O", "note": "[Sarafloxacin HCl]", "mean cell size": "12.2 ± 0.18"}, {"smiles": "O=C(O)c1ccccc1O", "note": "[Salicylic acid]", "mean cell size": "12.4 ± 0.14"}, {"smiles": "Nc1nc2c(ncn2COCCO)c(=O)[nH]1", "note": "[Aciclovir]", "mean cell size": "12.5 ± 0.32"}, {"smiles": "C[C@@H](O)[C@H]1C(=O)N2C(C(=O)O)=C([C@H]3CCCO3)S[C@H]12", "note": "[Faropenem Sodium]", "mean cell size": "12.39 ± 0.088"}, {"smiles": "CCn1cc(C(=O)O)c(=O)c2cc(F)c(N3CCNCC3)cc21", "note": "[Norfloxacin]", "mean cell size": "12.3 ± 0.21"}, {"smiles": "CC(C)c1c(C(=O)Nc2ccccc2)c(-c2ccccc2)c(-c2ccc(F)cc2)n1CC[C@@H](O)C[C@@H](O)CC(=O)O", "note": "[Atorvastatin Calcium]", "mean cell size": "12 ± 0.14"}, {"smiles": "CCCCCOc1ccccc1/C(=C\\SC)n1ccnc1", "note": "[Neticonazole Hydrochloride]", "mean cell size": "11.8 ± 0.13"}, {"smiles": "CCOc1cc(N)c([N+](=O)[O-])cc1C(=O)NC1CCN(CC2CC=CCC2)CC1", "note": "(stereo not given) [Cinitapride Hydrogen Tartrate]", "mean cell size": "12.3 ± 0.2"}, {"smiles": "C[C@@H](O)[C@H]1C(=O)N2C(C(=O)O)=C(SCCNC=N)C[C@H]12", "note": "[Imipenem]", "mean cell size": "12.26 ± 0.071"}, {"smiles": "CC1(C)CC[C@]2(C(=O)O)CC[C@]3(C)C(=CC[C@@H]4[C@@]5(C)CC[C@H](O)C(C)(C)[C@@H]5CC[C@]43C)[C@@H]2C1", "note": "[Oleanolic Acid]", "mean cell size": "12.4 ± 0.22"}, {"smiles": "CC(C)[C@H](N)C(=O)OCC(CO)OCn1cnc2c(=O)[nH]c(N)nc21", "note": "(stereo not given in full) [Valganciclovir HCl]", "mean cell size": "12.7 ± 0.14"}, {"smiles": "CCCCCCCCN=c1ccn(CCCCCCCCCCn2ccc(=NCCCCCCCC)cc2)cc1", "note": "[Octenidine Dihydrochloride]", "mean cell size": "9.029 ± 0.063"}, {"smiles": "COCCCN1CCC(NC(=O)c2cc(Cl)c(N)c3c2OCC3)CC1", "note": "[Prucalopride]", "mean cell size": "12.6 ± 0.1"}, {"smiles": "C[C@@H]1[C@H](O)[C@@H](C)/C=C/C=C/C=C/C=C/C=C/C=C/C=C/[C@H](O[C@@H]2O[C@H](C)[C@@H](O)[C@H](N)[C@@H]2O)C[C@@H]2O[C@](O)(C[C@@H](O)C[C@@H](O)[C@H](O)CC[C@@H](O)C[C@@H](O)CC(=O)O[C@H]1C)C[C@H](O)[C@H]2C(=O)O", "note": "[Amphotericin B]", "mean cell size": "9.69 ± 0.22"}, {"smiles": "Nc1nc2ccc(OC(F)(F)F)cc2s1", "note": "[Riluzole]", "mean cell size": "12.6 ± 0.14"}, {"smiles": "CCCc1nc(C)c2c(=O)nc(-c3cc(S(=O)(=O)N4CCN(CC)CC4)ccc3OCC)[nH]n12", "note": "[Vardenafil HCl Trihydrate]", "mean cell size": "12.53 ± 0.092"}, {"smiles": "COc1ccccc1N1CCN(CCCNc2cc(=O)n(C)c(=O)n2C)CC1", "note": "[Urapidil HCl]", "mean cell size": "12.49 ± 0.088"}, {"smiles": "NCCc1ccc(O)c(O)c1", "note": "[Dopamine HCl]", "mean cell size": "12.4 ± 0.15"}, {"smiles": "Cc1ccccc1OCC(O)CO", "note": "(stereo not given) [Mephenesin]", "mean cell size": "12.23 ± 0.086"}, {"smiles": "O=C1CC2(CCCC2)CC(=O)N1CCCCN1CCN(c2ncccn2)CC1", "note": "[Buspirone HCl]", "mean cell size": "12.4 ± 0.25"}, {"smiles": "CC(C)c1nc(N(C)S(C)(=O)=O)nc(-c2ccc(F)cc2)c1/C=C/[C@@H](O)C[C@@H](O)CC(=O)O", "note": "[Rosuvastatin]", "mean cell size": "11.22 ± 0.092"}, {"smiles": "Cc1cccc(Nc2ccccc2C(=O)O)c1C", "note": "[Mefenamic Acid]", "mean cell size": "12.4 ± 0.21"}, {"smiles": "CC1(C)S[C@@H]2[C@H](NC(=O)Cc3ccccc3)C(=O)N2[C@H]1C(=O)O", "note": "[Benzylpenicillin potassium]", "mean cell size": "12.1 ± 0.18"}, {"smiles": "Cc1nnc(SCC2=C(C(=O)O)N3C(=O)[C@@H](NC(=O)Cn4cnnn4)[C@H]3SC2)s1", "note": "[Cefazolin Sodium]", "mean cell size": "12.24 ± 0.096"}, {"smiles": "CC1(C)S[C@@H]2[C@H](NC(=O)COc3ccccc3)C(=O)N2[C@H]1C(=O)O", "note": "[Penicillin V potassium salt]", "mean cell size": "11.8 ± 0.2"}, {"smiles": "NC(=N\\CCCCCC/N=C(N)/N=C(\\N)Nc1ccc(Cl)cc1)/N=C(\\N)Nc1ccc(Cl)cc1", "note": "[Chlorhexidine diacetate]", "mean cell size": "11.5 ± 0.11"}, {"smiles": "C1N2CN3CN1CN(C2)C3", "note": "[Methenamine]", "mean cell size": "12.21 ± 0.073"}, {"smiles": "CO/N=C(\\C(=O)N[C@@H]1C(=O)N2C(C(=O)O)=C(CSc3nnnn3C)CS[C@H]12)c1csc(N)n1", "note": "[Cefmenoxime hydrochloride]", "mean cell size": "12.5 ± 0.38"}, {"smiles": "Nc1nc(N)c2nc(-c3ccccc3)c(N)nc2n1", "note": "[Triamterene]", "mean cell size": "12.6 ± 0.17"}, {"smiles": "CC1(C)S[C@@H]2[C@H](NC(=O)Cc3ccccc3)C(=O)N2[C@H]1C(=O)O.CCN(CC)CCOC(=O)c1ccc(N)cc1", "note": "[Penicillin G Procaine]", "mean cell size": "12.2 ± 0.22"}, {"smiles": "COc1ccc([C@@H]2Sc3ccccc3N(CCN(C)C)C(=O)[C@@H]2OC(C)=O)cc1", "note": "[Diltiazem HCl]", "mean cell size": "12.5 ± 0.27"}, {"smiles": "O=C(Nc1cc(Cl)cc(Cl)c1O)c1c(O)c(Cl)cc(Cl)c1Cl", "note": "[Oxyclozanide]", "mean cell size": "12.2 ± 0.31"}, {"smiles": "Cc1ccccc1C(OCCN(C)C)c1ccccc1", "note": "(stereo not given) [Orphenadrine Citrate]", "mean cell size": "12.2 ± 0.14"}, {"smiles": "C#C[C@]1(OC(C)=O)CC[C@H]2[C@@H]3CCC4=C[C@@H](OC(C)=O)CC[C@@H]4[C@H]3CC[C@@]21C", "note": "[Ethynodiol diacetate]", "mean cell size": "12.3 ± 0.37"}, {"smiles": "NC1CCN(c2nc3c(cc2F)c(=O)c(C(=O)O)cn3-c2ccc(F)cc2F)C1", "note": "(stereo not given) [Tosufloxacin p-Toluenesulfonate Hydrate]", "mean cell size": "12.3 ± 0.29"}, {"smiles": "CC(=O)[C@H]1CC[C@H]2[C@@H]3CC=C4C[C@@H](O)CC[C@]4(C)[C@H]3CC[C@]12C", "note": "[Pregnenolone]", "mean cell size": "12.46 ± 0.12"}, {"smiles": "CC[C@H]1OC(=O)[C@H](C)[C@@H](O[C@H]2C[C@@](C)(OC)[C@@H](O)[C@H](C)O2)[C@H](C)[C@@H](O[C@@H]2O[C@H](C)C[C@H](N(C)C)[C@H]2O)[C@](C)(O)C[C@@H](C)C(=O)[C@H](C)[C@@H](O)[C@]1(C)O", "note": "[Erythromycin thiocyanate]", "mean cell size": "12.1 ± 0.14"}, {"smiles": "CNS(=O)(=O)Cc1ccc2[nH]cc(CCN(C)C)c2c1", "note": "[Sumatriptan Succinate]", "mean cell size": "12.34 ± 0.1"}]}]}
